Drawing on PubChem BioAssay AID1745845 (National Center for Advancing Translational Sciences (NCATS), 2022), this text covers Potency for 24 compounds.

Out of some 360,000 compounds screened, about 2,600 (0.72%) were called active. Roughly 5% stayed inconclusive and do not appear here. The call rests on the fitted dose curve; in most records, active means well fitted inhibition curve with a large enough effect; inconclusive means small, poorly fitted or top-dose-only effect; inactive means no such curve, though single readings can be large or run the other way. The entries come from a sample that favours actives as a whole. A call without a number means that no potency is given here.
Potency means the concentration at half of the fitted maximal effect.

The nature of the assay: Primary qHTS for Inhibitors of ATXN expression. Further: nearly all actives have a fitted effect of over 55% in size. The note with it: HEK-293 ATXN2-luciferase reporter, luminescence, 24 h; series mostly up to 57 µM. A digest of the protocol: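 ATXN2-luciferase reporter cells (luciferase flanked by upstream and downstream ATXN2 gene portions) were treated 24 h at 37 °C with compounds at up to 57 uM. SteadyGlo luminescence gave expression; GF-AFC fluorescence gave viability.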
(qHTS replaces the single test concentration by a dilution series.)
On to `COc1cc(OC)c(NC(=O)c2cnc(N3CCCC3)nc2C)cc1Cl`, for which the Potency result is “inactive”.

As to `COc1ccccc1N1CCN(c2ncnc3onc(-c4ccc(F)cc4)c23)CC1`, the Potency result is “inactive”.

Regarding `S=C(NCCCc1cnc[nH]1)NCCCN(Cc1ccc(Cl)c(Cl)c1)c1ccc(Br)cn1`, the Potency was 15.8 µM (active).

For the compound `COc1ccc(OC)c(CNC(=O)Cn2nc(C)c3c(C)n(-c4ccccc4)nc3c2=O)c1`, the Potency entry is “inactive”.

Turning to `Cc1cc(C)cc(NS(=O)(=O)c2cc3c(cc2C)NC(=O)CO3)c1`, the Potency result was “inactive”.

In the case of `CCCOc1ccc(C(=O)C(CCC(CNCC)C(=O)c2ccc(OCCC)cc2)CNCC)cc1` (centres undefined), the Potency is 17.8 µM (active).

For the compound `Cc1cc(C)cc(NC(=O)Cn2c(=O)c3ccccc3n3nncc23)c1`, the Potency entry was “inactive”.

Turning to `CCOC(=O)C/C(C)=N\Nc1ccc([N+](=O)[O-])cc1[N+](=O)[O-]`, the Potency entry is “inactive”.

As to `CO/N=C(/C(=O)N[C@@H]1C(=O)N2C(C(=O)O)=C(Cn3nnc(C)n3)CS[C@H]12)c1csc(N)n1`, the Potency entry was “inactive”.

As to `c1cncc(CN2CCC(n3ncc4c(N5CCOCC5)nc(-c5ccc6[nH]ccc6c5)nc43)CC2)c1`, the Potency was 21.7 µM (active).

For the compound `Cc1cccn2c(=O)c3cc(C(=O)NC(C)c4ccccc4)c(=N)n(CCCO)c3nc12` (centres undefined), the Potency entry was “inactive”.

For the compound `O=C(NCC12CC3CC(CC(C3)C1)C2)c1cc2nc(-c3ccccc3)cc(C(F)(F)F)n2n1`, the Potency entry is “inactive”.

For the compound `COc1ccc(NC(=O)Nc2cccc(-c3noc(C)n3)c2)cc1`, the Potency entry was “inactive”.

On to `COc1ccccc1NC(=O)C1=C(C)Nc2nc(SCC(=O)c3ccc(C)cc3)nn2C1c1ccccc1C` (centres undefined), for which the Potency entry is “inactive”.

`O=[N+]([O-])c1c(NCCO)cc(Sc2nc3ccccc3s2)c2nonc12`: the Potency is 14.1 µM (active).

On to `CC1CCCCC1NC(=O)/C(C#N)=C/C=C/c1ccccc1[N+](=O)[O-]` (centres undefined), for which the Potency was 3.16 µM (active).

Regarding `Cc1cc([N+](=O)[O-])ccc1NCc1cccc([N+](=O)[O-])c1`, the Potency entry was “inactive”.

Take `COc1ccc(Cc2nc3ccc(C(=O)NCc4ccccc4Cl)cc3o2)cc1`: the Potency result is “inactive”.

Turning to `Cc1ccc(-n2c(SCC(=O)N/N=C/C=C/c3ccccc3[N+](=O)[O-])nc3ccccc3c2=O)cc1`, the Potency result is “inactive”.

Consider `CO[C@H]1O[C@@H]2O[C@@]3(C)CC[C@@H]4[C@@H](C)CC[C@@H]([C@H]1C)[C@@]24OO3`, for which the Potency entry is “inactive”.

Turning to `CO[C@]1(NC(=O)CSC(F)F)C(=O)N2C(C(=O)O)=C(CSc3nnnn3CCO)CO[C@H]21`, the Potency result is “inactive”.

Regarding `C=C1CCC2[C@](C)(CO)C(O)CC[C@]2(C)C1CC=C1C(=O)OCC1O` (some centres undefined), the Potency result is “inactive”.

In the case of `Cc1ccccc1-n1c(=O)c2ccccc2n(Cc2ccc(F)cc2)c1=O`, the Potency entry was “inactive”.

Take `CC(CN1CCCCC1)OC(=O)c1ccccc1Cl` (centres undefined): the Potency entry is “inactive”.
